An excerpt weighted towards active compounds, which were near 7.3% of everything screened.
AmpC detergent = AmpC beta-lactamase inhibition with detergent present; Potency, µM (top dose mostly 114 µM), actives largely listed as inhibitors; AmpC hydrolysis of nitrocefin, absorbance 480 nm, 0.01% Triton; hit rate 0.041% among 370,000; P00811; AID 485294; also: nearly all actives have a fitted effect of over 25% in size
Target sequence (P00811 whole entry, looked up): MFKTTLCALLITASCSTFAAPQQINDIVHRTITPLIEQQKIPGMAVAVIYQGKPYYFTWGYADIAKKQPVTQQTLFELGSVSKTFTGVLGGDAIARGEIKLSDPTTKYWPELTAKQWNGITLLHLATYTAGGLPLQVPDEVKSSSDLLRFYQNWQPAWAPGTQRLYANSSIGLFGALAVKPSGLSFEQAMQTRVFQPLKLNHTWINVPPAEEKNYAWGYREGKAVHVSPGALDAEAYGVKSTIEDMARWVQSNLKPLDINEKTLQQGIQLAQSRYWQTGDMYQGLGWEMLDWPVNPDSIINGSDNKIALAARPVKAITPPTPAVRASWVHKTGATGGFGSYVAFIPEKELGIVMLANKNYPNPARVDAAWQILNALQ
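20 mM phosphate pH 7.0 + 0.01% (detergent screen) or 0.0001% Triton X-100; 5.3 nM AmpC reagent; cpd preinc 15 min RT; nitrocefin (800 uM stock) to start; A480 q20 s × 4 min; Activity was normalised to no-enzyme and no-compound control wells.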
HCMV inh = blocks human cytomegalovirus replication. HFF cells, HCMV-luciferase reporter, 72 h; hits give low values. activity change, negative = inhibition, % at 57.5 µM. hit rate 4.5% among 410,000. AID 1259415; in the data active = activity change below about -60%; inconclusive = no clear call, values can overlap the other calls; inactive = above about -39%
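Compounds were evaluated in HFFs infected with an HCMV luciferase reporter virus (MOI 1 PFU/cell). Luciferase in lysates collected 72 h post infection served as the replication measure.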
AmpC no deterg = blocks E. coli AmpC beta-lactamase in detergent-free assay; P00811; AmpC nitrocefin hydrolysis, absorbance 480 nm, 0.0001% Triton; Potency, µM (doses to about 57.1 µM), actives largely listed as inhibitors; hit rate 0.52% among 330,000; also: nearly all actives have a fitted effect of over 20% in size
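20 mM phosphate pH 7.0 + 0.01% (detergent screen) or 0.0001% Triton X-100; 5.3 nM AmpC reagent; cpd preinc 15 min RT; nitrocefin (800 uM stock) to start; A480 q20 s × 4 min; Activity was normalised to no-enzyme and no-compound control wells.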
FMDV antiviral = foot and mouth disease virus antiviral activity; Potency, µM (highest dose often 57.9 µM), usual class: inhibitors; hit rate 1.2% among 410,000; FMDV antiviral cell-based qHTS; calls by dose curve; tested in HEK293T cells; also: read-out not given here; nearly all actives have a fitted effect of over 45% in size
HCV inh = blocks hepatitis C virus; Huh7.5.1 HCVcc-Cre infection, luciferase reporter, 44 h; Potency, µM (doses to about 41.8 µM), most hits filed as inhibitors; hit rate 3.4% among 340,000
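Antiviral activity was scored by luciferase reporter output from cells infected with HCVcc-Cre (~0.5 moi) in presence of compound, 44 h infection period, cells seeded 1,000/well 4 h prior.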
Numbers stand for hits; – = inactive; ? = inconclusive; · = no result shown; + = active, no number; [ ] = dose if it differs, or a comment. Unless noted, calls follow the shape of the dose curve; as a rule, active = well fitted curve in the direction sought with a large enough effect; inconclusive = small, poorly fitted or top-dose-only effect, or another doubt; inactive = no such curve, though single readings can be large; an effect the other way counts as inactive or inconclusive.

SMILES	AmpC detergent	HCMV inh	AmpC no deterg	FMDV antiviral	HCV inh
COc1ccc(OC)c(-c2cc(C3CCN(c4cc(Cl)nc(N)n4)CC3)[nH]n2)c1	–	-89	–	18µM	?
CC[C@@H](C)[C@H](NC(=O)OCc1ccccc1)c1nnc([C@@H](NC(=O)OCc2ccccc2)[C@@H](C)CC)o1	–	–	–	–	?
O=C1N(Cc2cccnc2)C[C@@H]2C[C@@H](c3cccc(OC4CCCC4)c3)N3CCC[C@@]123	–	?	–	–	13µM
CCN1CCN(CCNC(=O)c2ccc(/C=C3/Sc4ccccc4N(Cc4ccccc4C)C3=O)cc2)CC1	–	-62.6	–	–	6.31µM
CC1(C)CC(/C=C/c2ccccc2)=Nc2ccccc2N1	–	-78.3	–	–	–
CCOC(=O)C1CCN(CC(=O)Nc2c(C(=O)OC)[nH]c3ccc(Cl)cc23)CC1	?	–	–	?	10µM
C/C(=N\NC(=O)c1ccc(Cn2cc(Br)cn2)o1)c1ccc(NC(=O)c2ccoc2C)cc1	–	–	–	–	7.1µM
Cc1ccc(N(Cc2cccs2)C(=O)c2ccccc2[N+](=O)[O-])cc1	–	?	·	–	·
CCCN(CCC)Cc1c(C(=O)N/N=C/C(C)=C\c2ccco2)nnn1-c1nonc1N	–	?	–	–	8.9µM
CCN(CC(=O)N1CCN(Cc2ccccc2)CC1)S(=O)(=O)c1ccc(C)cc1	?	–	–	–	–
O=C(c1cnc2n(c1=O)CCS2)N1CCCc2ccccc21	?	–	–	–	–
CCOC(=O)c1cc(-c2cccs2)nc2c1c(C)nn2-c1ccccn1	–	-86.3	–	–	10µM
C=CCn1c(C)cc(C2=NNC(=Nc3ccc(C)cc3)SC2)c1C	–	–	–	–	–
CCc1cccc(C)c1NC(=O)CN1CCCN(Cc2ccccc2Cl)S1(=O)=O	–	+	·	–	·
CCOC(=O)c1cc(CC)sc1NC(=O)c1cc(OCC)c(OCC)c(OCC)c1	–	–	–	–	2.8µM
CCCCOCCCNc1ncnc2c1[nH]c1ccccc12	–	?	–	11.2µM	8.91µM
Cc1ccc(OCCC(=O)OCC(=O)Nc2ccc(C)c(S(=O)(=O)N3CCOCC3)c2)cc1	·	–	·	–	–
O=C(c1[nH]ncc1-c1cccc(Br)c1)C1CO1 (stereo unspecified)	–	–	–	35.5µM	?
Cn1c(C(C(=O)NCC2CCCO2)N(CCc2ccccc2)C(=O)Cn2nnc3ccccc32)nc2ccccc21 (stereo unspecified)	?	-65	–	–	–
CC1CCN(S(=O)(=O)c2cc(C(=O)NCCc3ccccc3)n(C)c2)CC1	–	–	·	–	·
O=c1[nH]c(=S)[nH]c2c1C(C1CCCCC1)OC(C1CCCCC1)C2 (stereo unspecified)	·	–	·	–	·
Cc1cc(Cl)ccc1OCC(=O)NNC(=O)c1ccc(=O)[nH]c1	·	–	–	–	–
Cc1cc(C2=NNC(=NC3CC3)SC2)c(C)n1-c1ccccc1	–	-77	–	0.1µM	?
CC(OC(=O)c1ccc(Cl)nc1)C(=O)NC1(C#N)CCCCC1 (stereo unspecified)	?	–	–	–	–
CCOC(=O)c1c(-c2ccc(C)cc2)csc1NC(=O)CCN1CC(C)OC(C)C1 (stereo unspecified)	?	–	–	28µM	–
SMILES	AmpC detergent	HCMV inh	AmpC no deterg	FMDV antiviral	HCV inh
Cc1nn(CC(=O)Nc2cccc(C(F)(F)F)c2)c(=O)c2cccn12	–	–	–	–	–
COc1ccc(C(=O)Nc2cccc(-c3nc4ncccc4o3)c2C)cc1	–	–	–	–	–
COc1cc(S(=O)(=O)NCCCn2ccnc2)ccc1F	–	–	–	–	–
Cc1c(C(=O)NC(C)(C)C)sc2ncnc(NCCN(C)C)c12	·	·	·	–	·
CCOC(=O)C1=C(c2ccccc2)N=c2s/c(=C\c3cccc(O)c3)c(=O)n2C1c1cccs1 (stereo unspecified)	–	–	–	·	32µM
CC(=O)Nc1cc2c3c(cccc3c1)-c1ccccc1-2	·	–	·	–	?
Cc1cccc(CNC(=O)c2c3n(c(C)cc2=O)-c2ccccc2SC(c2ccsc2)C3)n1 (stereo unspecified)	·	·	·	–	·
CCN(CC)CCC(=O)Nc1cccc2c1C(=O)c1ccccc1C2=O	–	-99	–	–	?
CCCCN(C)CCCNC(=O)Cn1ncc2c3ccccc3n(Cc3cccc(Cl)c3)c2c1=O	–	–	·	–	·
Cn1c(-c2ccc3c(c2)OCO3)cc(=O)c2ccccc21	–	–	–	–	–
COc1ccc([C@H]2CC(=O)C=C(c3ccnc4ccc(Cl)cc34)C2)cc1	–	-77.8	–	?	?
COCCn1c(=O)[nH]c(=O)c2c1nc(-c1ccc(-c3ccc(Cl)cc3[N+](=O)[O-])o1)n2Cc1ccccc1	–	–	7.94µM	?	10µM
COc1ccc(N(CC(=O)Nc2ccc3c(c2)OCO3)S(=O)(=O)c2ccccc2)c(OC)c1	–	-68	–	–	?
CC(C)(C)OC(=O)CNC(=O)c1[nH]cnc1C(=O)N[C@@H](Cc1ccccc1)C(=O)OC(C)(C)C	–	–	–	?	–
CCOC(=O)c1ccc(CN2C(=O)C(n3cccc3)c3ccccc32)o1 (stereo unspecified)	·	–	·	·	·
Cc1cc(C)c(NC(=O)CSc2nc(C)cc(C)c2C#N)c(C)c1	–	–	·	–	·
CC(=O)c1ccc(NC(=O)C2CCN(S(=O)(=O)c3ccc4c(c3)CCCN4C(=O)C3CCC3)CC2)cc1	–	–	·	?	·
O=C(CCc1ccc(O)cc1)c1c(O)cc(O)cc1O	–	–	–	–	–[8.37 µM]
COc1ccc(-c2sc3ccccc3c2C#Cc2cncn2C)cc1	·	–	–	–	3.5µM
C#CCCC/C(=C\C(=O)N(C)[C@H](C(=O)N(C)[C@H](C(=O)N(C)[C@H](C(=O)N(C)[C@H](C(N)=O)C(C)C)C(C)C)C(C)C)C(C)C)OC	·	–	–	–	–
CCOC(=O)C1=CCN(S(=O)(=O)c2ccccc2C)C1c1ccc(Cl)c(Cl)c1 (stereo unspecified)	·	-76	·	–	·
COc1ccc(S(=O)(=O)NCCc2cn3ccsc3n2)cc1OC	–	–	·	–	·
CCn1c(=O)c2sccc2n(CC(=O)NC2CCCCC2)c1=O	–	–	–	–	–
CCNc1ncc2nc(C)c(=O)n(CCC#N)c2n1	·	·	·	–	·
COc1ccc(-c2cc(C(=O)Nc3c(C)nn(Cc4ccc(F)cc4)c3C)no2)cc1OC	–	–	·	–	·
Cc1ccc(NC(=O)c2cc3c(=O)n(Cc4ccco4)ccc3nc2C)cc1C	–	–	·	–	·
COc1cc(C(=O)Nc2cccc(-c3nc4ncccc4o3)c2C)cc(OC)c1OC	–	-106	–	–	?
CCN1CCc2c(sc(NC(=O)Cc3ccccc3)c2C(N)=O)C1	?	?	–	?	–

High-throughput results from PubChem.
